Experimental data as given in paper PMC5540273 (PLoS ONE, 2017).

system: CDKL1; conditions: concentration: 1 μM,replicates: in singlicate; n = 1
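Also: KINOMEscan kinase panel screen.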

Point of comparison: `NC(=O)Nc1sc(-c2ccc(F)cc2)cc1C(N)=O` [GW789449], “%Inh” value 27%. Against it:
- COC(=O)Nc1nc2cc(Oc3ccc(NC(=O)Nc4cc(C(F)(F)F)ccc4Cl)cc3)ccc2[nH]1.Cl [GW697465] — lower, 14%
- O=C(Nc1n[nH]c2cc(-c3ccco3)ccc12)C1CC1 [SB-737447] — higher, 29%
- Cc1cccc2c(-c3ccncc3)c(-c3ccc(F)cc3)nn12.Cl [GW461487] — lower, 12%
- CN1CCN(CCNc2nc3cc(Oc4ccc(NC(=O)Nc5cc(C(F)(F)F)ccc5F)cc4)ccc3[nH]2)CC1.Cl.Cl [GW768504] — lower, 3%
- c1ccc(Oc2ccc(Nc3ccnc4ccc(-c5ccccn5)cc34)cc2)cc1 [GW407034] — lower, 9%
- CC(=O)Nc1nc2cnc(Nc3cc(NC(=O)c4cccc(CC(C)(C)C#N)c4)ccc3C)nc2s1 — higher, 50%
- O=C(NCC1CC1)c1ccc(-c2cc(C(=O)NC3CC3)ccc2F)cc1 [GW810445] — lower, 0%
- Cc1ccc(CC(=O)N2CCc3cc(-c4cn(C)c5ncnc(N)c45)ccc32)cc1 [GSK2634758] — lower, 8%
- CSc1nccc(-c2c(-c3ccc(F)cc3)ncn2CCCN2CCOCC2)n1.Cl [SB-217146] — higher, 36%
- O=C(Nc1ccccc1)c1cccc(Oc2ccc3nccn3n2)c1 — lower, 0%
- COc1cccc(C2=C(Nc3cccc(Cl)c3)C(=O)NC2=O)c1 [SB-341556] — lower, 18%
- Cn1ccc2ncnc(Oc3ccc(NC(=O)Nc4cccc(C(F)(F)F)c4)c(Cl)c3)c21 — higher, 29%
- Cc1ccn2nc(-c3ccc(F)cc3)c(-c3ccncc3)c2c1.Cl [GW457859] — lower, 23%
- CCCC(=O)Nc1n[nH]c2ncccc12 [SB-601436] — lower, 0%
- Cn1ccc2ncnc(Oc3ccc(NC(=O)Nc4cccc(C(F)(F)F)c4)c(F)c3)c21 — higher, 62%
- C[C@@H]1CNc2c(sc3ccc4nc(-c5ccc(O)cc5)ccc4c23)C(=O)N1 — lower, 15%
- N#Cc1cccc(C(=O)NC2CCN(c3ccnc(Nc4ccc(F)cc4)n3)C2)c1 (centres unmarked) [GSK1379708] — lower, 8%
- Nc1nccc(-c2ccc3c(N)n[nH]c3c2)n1 [GSK1034945] — lower, 10%
- COc1cccc(CNC(=O)NC2CCN(c3ccnc(Nc4cc(OC)c(OC)c(OC)c4)n3)C2)c1 (centres unmarked) [GSK1379765] — lower, 13%
- COc1cc2c(Nc3ccc(NC(=O)c4ccccc4)cc3)ncnc2cc1OCCCN1CCOCC1 [GSK301329] — lower, 23%
- CC(=O)Nc1ccc(-c2cc3ncnc(SCC(=O)O)c3s2)cc1 — lower, 16%
- CCn1c(-c2nonc2N)nc2cncc(Br)c21 [SB-738004] — lower, 2%
- CCOC(=O)N1CCC(n2cnc(-c3ccc(F)cc3)c2-c2ccnc(N)n2)CC1 [SB-219952] — lower, 7%
- COc1cc2ncn(-c3cc(OCC4CCCCC4)c(C(N)=O)s3)c2cc1OC [GSK204559] — lower, 0%
- Cl.Cl.NC[C@H](CC1CCCCC1)NC(=O)c1ccc(-c2ccnc3[nH]ccc23)s1 [GSK1581428] — lower, 23%
- Cc1n[nH]c2cc(Nc3ccnc(Nc4cccc(CN5CCOCC5)c4)n3)ccc12 [GW682569] — lower, 2%
- Cc1ccc(Nc2ccnc(Nc3ccc4c(c3)CS(=O)(=O)C4)n2)cc1O.Cl [GW579362] — higher, 36%
- Cc1ccc2c(-c3ccnc(Nc4ccc(C(F)(F)F)cc4)n3)cnn2n1 [GW819776] — higher, 39%
- CS(=O)(=O)c1cccc(CNc2nc(Nc3ccc4c(c3)[C@@H]3C[C@@H]4CNC3=O)ncc2C(F)(F)F)c1 — higher, 71%
- Cl.c1ccc(Oc2ccc(Nc3ccnc4cc(-c5ccc(CN6CCNCC6)o5)ccc34)cc2)nc1 [GW567142] — lower, 0%
- CN(c1ccc2c(c1)nc(NCc1ccc(F)cc1)n2C)c1ccnc(Nc2ccc(CS(C)(=O)=O)cc2)n1.Cl [GW813244] — higher, 30%
- CS(=O)c1ccc(-c2coc3ccc(-c4n[nH]c(=O)o4)cc23)cc1 (centres unmarked) — lower, 10%
- Cn1ccc2ncnc(Oc3ccc(NC(=O)Nc4ccnc(C(F)(F)F)c4)c(Cl)c3)c21 — higher, 34%
- C[C@@H]1CCN(C(=O)N2CCCC2)C[C@@H]1N(C)c1ncnc2[nH]ccc12 — lower, 24%
- CCn1c(-c2nonc2N)nc2cncc(CNC3CCNCC3)c21.Cl [SB-747651] — lower, 0%
- Cc1cccc(-c2nc(Nc3ccncc3)c3sccc3n2)n1 [GW869641] — lower, 22%

system: CDKL2; conditions: concentration: 1 μM,replicates: in singlicate; n = 1

Point of comparison: `N#Cc1cccc(C(=O)NC2CCN(c3ccnc(Nc4ccc(F)cc4)n3)C2)c1` (centres unmarked) [GSK1379708], “%Inh” value 17%. Against it:
- COC(=O)Nc1nc2cc(Oc3ccc(NC(=O)Nc4cc(C(F)(F)F)ccc4Cl)cc3)ccc2[nH]1.Cl [GW697465] — higher, 81%
- O=C(Nc1n[nH]c2cc(-c3ccco3)ccc12)C1CC1 [SB-737447] — higher, 86%
- Cc1cccc2c(-c3ccncc3)c(-c3ccc(F)cc3)nn12.Cl [GW461487] — lower, 8%
- CN1CCN(CCNc2nc3cc(Oc4ccc(NC(=O)Nc5cc(C(F)(F)F)ccc5F)cc4)ccc3[nH]2)CC1.Cl.Cl [GW768504] — higher, 56%
- c1ccc(Oc2ccc(Nc3ccnc4ccc(-c5ccccn5)cc34)cc2)cc1 [GW407034] — lower, 16%
- CC(=O)Nc1nc2cnc(Nc3cc(NC(=O)c4cccc(CC(C)(C)C#N)c4)ccc3C)nc2s1 — higher, 99.5%
- O=C(NCC1CC1)c1ccc(-c2cc(C(=O)NC3CC3)ccc2F)cc1 [GW810445] — lower, 0%
- Cc1ccc(CC(=O)N2CCc3cc(-c4cn(C)c5ncnc(N)c45)ccc32)cc1 [GSK2634758] — lower, 0%
- CSc1nccc(-c2c(-c3ccc(F)cc3)ncn2CCCN2CCOCC2)n1.Cl [SB-217146] — lower, 10%
- O=C(Nc1ccccc1)c1cccc(Oc2ccc3nccn3n2)c1 — higher, 20%
- COc1cccc(C2=C(Nc3cccc(Cl)c3)C(=O)NC2=O)c1 [SB-341556] — lower, 12%
- Cn1ccc2ncnc(Oc3ccc(NC(=O)Nc4cccc(C(F)(F)F)c4)c(Cl)c3)c21 — lower, 8%
- Cc1ccn2nc(-c3ccc(F)cc3)c(-c3ccncc3)c2c1.Cl [GW457859] — higher, 28%
- CCCC(=O)Nc1n[nH]c2ncccc12 [SB-601436] — lower, 0%
- Cn1ccc2ncnc(Oc3ccc(NC(=O)Nc4cccc(C(F)(F)F)c4)c(F)c3)c21 — higher, 45%
- C[C@@H]1CNc2c(sc3ccc4nc(-c5ccc(O)cc5)ccc4c23)C(=O)N1 — lower, 0%
- Nc1nccc(-c2ccc3c(N)n[nH]c3c2)n1 [GSK1034945] — higher, 18%
- COc1cccc(CNC(=O)NC2CCN(c3ccnc(Nc4cc(OC)c(OC)c(OC)c4)n3)C2)c1 (centres unmarked) [GSK1379765] — higher, 22%
- COc1cc2c(Nc3ccc(NC(=O)c4ccccc4)cc3)ncnc2cc1OCCCN1CCOCC1 [GSK301329] — higher, 30%
- CC(=O)Nc1ccc(-c2cc3ncnc(SCC(=O)O)c3s2)cc1 — lower, 0%
- CCn1c(-c2nonc2N)nc2cncc(Br)c21 [SB-738004] — lower, 0%
- CCOC(=O)N1CCC(n2cnc(-c3ccc(F)cc3)c2-c2ccnc(N)n2)CC1 [SB-219952] — lower, 0%
- NC(=O)Nc1sc(-c2ccc(F)cc2)cc1C(N)=O [GW789449] — the same, 17%
- COc1cc2ncn(-c3cc(OCC4CCCCC4)c(C(N)=O)s3)c2cc1OC [GSK204559] — lower, 1%
- Cl.Cl.NC[C@H](CC1CCCCC1)NC(=O)c1ccc(-c2ccnc3[nH]ccc23)s1 [GSK1581428] — higher, 51%
- Cc1n[nH]c2cc(Nc3ccnc(Nc4cccc(CN5CCOCC5)c4)n3)ccc12 [GW682569] — the same, 17%
- Cc1ccc(Nc2ccnc(Nc3ccc4c(c3)CS(=O)(=O)C4)n2)cc1O.Cl [GW579362] — higher, 41%
- Cc1ccc2c(-c3ccnc(Nc4ccc(C(F)(F)F)cc4)n3)cnn2n1 [GW819776] — higher, 69%
- CS(=O)(=O)c1cccc(CNc2nc(Nc3ccc4c(c3)[C@@H]3C[C@@H]4CNC3=O)ncc2C(F)(F)F)c1 — higher, 80%
- Cl.c1ccc(Oc2ccc(Nc3ccnc4cc(-c5ccc(CN6CCNCC6)o5)ccc34)cc2)nc1 [GW567142] — lower, 0%
- CN(c1ccc2c(c1)nc(NCc1ccc(F)cc1)n2C)c1ccnc(Nc2ccc(CS(C)(=O)=O)cc2)n1.Cl [GW813244] — higher, 40%
- CS(=O)c1ccc(-c2coc3ccc(-c4n[nH]c(=O)o4)cc23)cc1 (centres unmarked) — lower, 0%
- Cn1ccc2ncnc(Oc3ccc(NC(=O)Nc4ccnc(C(F)(F)F)c4)c(Cl)c3)c21 — lower, 3%
- C[C@@H]1CCN(C(=O)N2CCCC2)C[C@@H]1N(C)c1ncnc2[nH]ccc12 — lower, 11%
- CCn1c(-c2nonc2N)nc2cncc(CNC3CCNCC3)c21.Cl [SB-747651] — higher, 20%
- Cc1cccc(-c2nc(Nc3ccncc3)c3sccc3n2)n1 [GW869641] — lower, 0%
